Reference: PubChem BioAssay (Tox21)
Results filed as inconclusive are left out. Activity calls are given as the source filed them. Unless noted, calls follow the shape of the dose curve; as a rule, active = well fitted curve in the direction sought with a large enough effect in the repeat runs; inconclusive = weak or mixed curves; inactive = no such curve, though single readings can be large; an effect the other way counts as inactive or inconclusive.

Key:
[1] = qHTS assay to identify small molecule agonists of the vitamin D receptor (VDR) signaling pathway - cell viability counter screen (AID 743224); also: series mostly up to about 63 µM; % is scaled to controls: 0 for no effect and ±100 for the full control effect; nearly all actives have a fitted effect of over 50% in size
Method in brief: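 Counter screen for cytotoxicity: VDR-bla cells at 2,000 cells/well, 16 h compound exposure, then CellTiter-Glo luminescence after the beta-lactamase measurement.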

[2] = qHTS assay to identify small molecule antagonists of the vitamin D receptor (VDR) signaling pathway - cell viability counter screen (AID 743225); also: % is scaled to controls: 0 for no effect and ±100 for the full control effect; nearly all actives have a fitted effect of over 50% in size
Method in brief: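 In this counter screen, VDR-bla HEK 293T cells receive test compound plus 3 nM final calcitriol for 16 h at 37C. Room-temperature steps of 2 h with the beta-lactamase substrate, then 30 min with CellTiter-Glo, precede the luminescence read.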

[3] = qHTS assay to identify small molecule agonists of the NFkB signaling pathway (AID 1159509; active = well fitted curve in the direction sought with a large enough effect in the signal ratio in the repeat runs, not every such curve was filed as active; the % refers to the signal ratio; also: series mostly up to about 61 µM; % is scaled to controls: 0 for no effect and ±100 for the full control effect)
Method in brief: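 Beta-lactamase reporter assay run in quantitative high-throughput format on an NF-kB-responsive ME-180 line, with 5 hr compound treatment and a FRET-based blue/green fluorescence readout.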

[4] = qHTS assay to identify small molecule agonists of the NFkB signaling pathway - cell viability counter screen (AID 1159515; calls by dose curve; also: series mostly up to about 61 µM; % is scaled to controls: 0 for no effect and ±100 for the full control effect; nearly all actives have a fitted effect of over 55% in size)
Method in brief: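 Counter screen run alongside the NFkB-bla agonist assay: ME-180 reporter cells exposed to compounds for 5 hr, then lysed with CellTiter-Glo in the same wells. Luminescence, read after 30 min, reflects viable cells.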

[5] = qHTS assay to identify small molecule agonists of the endoplasmic reticulum stress response signaling pathway (AID 1159516; active = well fitted activation curve with a large enough effect in the signal ratio in the repeat runs, not every such curve was filed as active; the % refers to the signal ratio; also: % is scaled to controls: 0 for no effect and ±100 for the full control effect)
Method in brief: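 For this screen, HeLa cells stably carrying beta-lactamase under the ER stress response element received test compounds, positive controls or DMSO for 5 hr at 37 C; B/G FRET substrate was then added and dual-wavelength emission recorded.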

[6] = qHTS assay to identify small molecule agonists of the endoplasmic reticulum stress response signaling pathway - cell viability counter screen (AID 1159517; calls by dose curve; also: series mostly up to about 61 µM; % is scaled to controls: 0 for no effect and ±100 for the full control effect; nearly all actives have a fitted effect of over 50% in size)
Method in brief: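 Steps: seed 1,500 ESRE-bla HeLa cells per well; incubate overnight at 37 C, 5% CO2; add compounds in DMSO for 5 hr; run FRET substrate 2 hr RT; add CellTiter-Glo, wait 30 min, read luminescence.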

[7] = qHTS assay to identify small molecule antagonists of the retinoid-related orphan receptor gamma (ROR-gamma) signaling pathway - cell viability counter screen (AID 1159520); also: % is scaled to controls: 0 for no effect and ±100 for the full control effect; nearly all actives have a fitted effect of over 50% in size
Method in brief: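 Tet-on ROR gamma CHO cells were given compounds for 2 hr, then doxycycline hyclate at 1 uM final, and incubated 16 hr at 37 C. Viability was measured as ATP content by CellTiter-Glo luminescence.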

[8] = biological target: Nuclear receptor ROR-gamma (Homo sapiens) (UniProt P51449); experiment: qHTS assay to identify small molecule antagonists of the retinoid-related orphan receptor gamma (ROR-gamma) signaling pathway (AID 1159521; also: nearly all actives have a fitted effect of over 50% in size; also: potency is read from the fitted curve at half-maximal effect;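 as to activity change, negative = inhibition: CHO cells with doxycycline inducible ROR-gamma driving an RORE luciferase reporter; top concentration of the series differs between compounds; % is scaled to controls: 0 for no effect and ±100 for the full control effect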)
Method in brief: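 Screening format: cell-based luciferase reporter in CHO cells with doxycycline-inducible RORγ. Compound pre-exposure lasts 2 h, doxycycline is 1 uM final, induction runs 16 h at 37 C, and ONE-Glo luminescence is read.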

[9] = qHTS assay to identify small molecule agonists of the AP-1 signaling pathway - cell viability counter screen (AID 1159525; calls by dose curve; also: nearly all actives have a fitted effect of over 55% in size)
Method in brief: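 Same-well cytotoxicity counter screen of the Tox21 10K library in ME-180 cells. The readout is ATP-dependent luminescence after 5 h compound treatment. Data are normalised to DMSO and tetra n-octyl ammonium bromide controls.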

[10] = qHTS assay to identify small molecule agonists of the AP-1 signaling pathway (AID 1159526; calls by dose curve; also: % is scaled to controls: 0 for no effect and ±100 for the full control effect)

Cn1cnc2c(=O)[nH]c(N)nc21
inactive: outcome [1] | outcome [2] | outcome [3] | outcome [4] | outcome [5] | outcome [6] | Potency [7] | Potency [8] | outcome [9] | Potency [10]

O=C(O)c1ccccc1S
inactive: outcome [1] | outcome [2] | outcome [3] | outcome [4] | outcome [5] | outcome [6] | Potency [7] | Potency [8] | outcome [9] | Potency [10]

C[C@H]1O[C@@H](n2cc(F)c(=O)[nH]c2=O)[C@H](O)[C@@H]1O
inactive: outcome [1] | outcome [2] | outcome [3] | outcome [4] | outcome [5] | outcome [6] | Potency [7] | Potency [8] | outcome [9] | Potency [10]

CN(C)N=Nc1ccccc1
inactive: outcome [1] | outcome [2] | outcome [3] | outcome [4] | outcome [5] | outcome [6] | Potency [7] | Potency [8] | outcome [9] | Potency [10]

COc1cccc(OC)c1
inactive: outcome [1] | outcome [2] | outcome [3] | outcome [4] | outcome [5] | outcome [6] | Potency [7] | Potency [8] | outcome [9] | Potency [10]

Cc1cc(C)cc(OCC2CNC(=O)O2)c1 (stereo not given)
inactive: outcome [1] | outcome [2] | outcome [3] | outcome [4] | outcome [5] | outcome [6] | Potency [7] | Potency [8] | outcome [9] | Potency [10]

Nc1cc(N)cc(C(=O)O)c1
inactive: outcome [1] | outcome [2] | outcome [3] | outcome [4] | outcome [5] | outcome [6] | Potency [7] | Potency [8] | outcome [9] | Potency [10]

CSc1nc(NC2CC2)nc(NC(C)(C)C)n1
inactive: outcome [1] | outcome [2] | outcome [3] | outcome [4] | outcome [5] | outcome [6] | Potency [7] | Potency [8] | outcome [9] | Potency [10]

Cc1c(F)cc2c(=O)c(C(=O)O)cn3c2c1CCC3C (stereo not given)
inactive: outcome [1] | outcome [2] | outcome [3] | outcome [4] | outcome [5] | outcome [6] | Potency [7] | Potency [8] | outcome [9] | Potency [10]

Cc1ccc(Nc2ccc(O)c3c2C(=O)c2ccccc2C3=O)cc1
inactive: outcome [1] | outcome [2] | outcome [3] | outcome [4] | outcome [5] | outcome [6] | Potency [7] | Potency [8] | outcome [9] | Potency [10]

CC(C)(C)N(CCO)CCO
inactive: outcome [1] | outcome [2] | outcome [3] | outcome [4] | outcome [5] | outcome [6] | Potency [7] | Potency [8] | outcome [9] | Potency [10]

N#CCN(CC#N)CCN(CC#N)CC#N
inactive: outcome [1] | outcome [2] | outcome [3] | outcome [4] | outcome [5] | outcome [6] | Potency [7] | Potency [8] | outcome [9] | Potency [10]

CCCCCOC(=O)Nc1nc(=O)n([C@@H]2O[C@H](C)[C@@H](O)[C@H]2O)cc1F
inactive: outcome [1] | outcome [2] | outcome [3] | outcome [4] | outcome [5] | outcome [6] | Potency [7] | outcome [9] | Potency [10]
active: Potency [8] 11.9 µM

O=Cc1ccccc1[N+](=O)[O-]
inactive: outcome [1] | outcome [2] | outcome [3] | outcome [4] | outcome [5] | outcome [6] | Potency [7] | Potency [8] | outcome [9] | Potency [10]

Oc1cc(O)c2c(c1)O[C@H](c1ccc(O)c(O)c1)[C@H](O)C2
inactive: outcome [1] | outcome [2] | outcome [3] | outcome [4] | outcome [5] | outcome [6] | Potency [7] | Potency [8] | outcome [9] | Potency [10]

N#CCc1ccccc1[N+](=O)[O-]
inactive: outcome [1] | outcome [2] | outcome [3] | outcome [4] | outcome [5] | outcome [6] | Potency [7] | Potency [8] | outcome [9] | Potency [10]

NS(=O)(=O)c1cc(C2(O)NC(=O)c3ccccc32)ccc1Cl (stereo not given)
inactive: outcome [1] | outcome [2] | outcome [3] | outcome [4] | outcome [5] | outcome [6] | Potency [7] | Potency [8] | outcome [9] | Potency [10]

COc1ccc(NC(C)=O)cc1
inactive: outcome [1] | outcome [2] | outcome [3] | outcome [4] | outcome [5] | outcome [6] | Potency [7] | Potency [8] | outcome [9] | Potency [10]

C1CCCCCCCCCCC1
inactive: outcome [1] | outcome [2] | outcome [3] | outcome [4] | outcome [5] | outcome [6] | activity, negative = cytotoxicity [7] 0.201% [at 19 µM] | activity change, negative = inhibition [8] -5.57% [at 19 µM] | viability change, negative = cytotoxic [9] 0.327% [at 15.8 µM] | activation [10] -0.287% [at 15.8 µM]

CC(C)c1ccc2oc3nc(N)c(C(=O)O)cc3c(=O)c2c1
inactive: outcome [1] | outcome [2] | outcome [3] | outcome [4] | outcome [5] | outcome [6] | Potency [7] | Potency [8] | outcome [9] | Potency [10]

Cc1ccccc1C(=O)O
inactive: outcome [1] | outcome [2] | outcome [3] | outcome [4] | outcome [5] | outcome [6] | Potency [7] | Potency [8] | outcome [9] | Potency [10]

NCC[C@H](O)C(=O)N[C@@H]1C[C@H](N)[C@@H](O[C@H]2O[C@H](CN)[C@@H](O)[C@H](O)[C@H]2O)[C@H](O)[C@H]1O[C@H]1O[C@H](CO)[C@@H](O)[C@H](N)[C@H]1O
inactive: activity change, negative = cytotoxicity [1] 7.01% [at 0.55 µM] | viability change, negative = cytotoxic [2] 0.0036% [at 0.628 µM] | activation [3] 0.167% [at 0.628 µM] | activity, negative = cytotoxic [4] 8.7% [at 0.628 µM] | activation [5] -0.818% [at 0.628 µM] | activity change, negative = cytotoxicity [6] 6.85% [at 0.628 µM] | activity, negative = cytotoxicity [7] 3.36% [at 0.349 µM] | activity change, negative = inhibition [8] 19% [at 0.35 µM] | viability change, negative = cytotoxic [9] 8.93% [at 0.29 µM] | activation [10] 12.3% [at 0.29 µM]

COc1nc(C)nc(N)n1
inactive: outcome [1] | outcome [2] | outcome [3] | outcome [4] | outcome [5] | outcome [6] | Potency [7] | Potency [8] | outcome [9] | Potency [10]

CC1(C)OC(=O)Nc2ccc(Br)cc21
inactive: outcome [1] | outcome [2] | outcome [3] | outcome [4] | outcome [5] | outcome [6] | Potency [7] | Potency [8] | outcome [9] | Potency [10]
